# Screens as filed in PubChem.
# DT40 TDP1 no CPT: qHTS for Inhibitors of human tyrosyl-DNA phosphodiesterase 1 (TDP1): qHTS in cells in absence of CPT | DT40 Tdp1-/- hTDP1 cells, no CPT, ATP luminescence, 48 h | actives 15% (n = 420,000) | Potency, µM (series often up to 46.2 µM), actives largely listed as inhibitors; further: nearly all actives have a fitted effect of over 55% in size
#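 No-CPT arm: Tdp1-/-;hTDP1 DT40 cells (400/well) plus compounds, incubated ≥48 hr at 37 °C. Readout CellTiter-Glo luminescence.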
# DT40 TDP1 CPT: DT40-hTDP1 cell growth loss with CPT | Potency, µM (titrated, usually from 46.2 µM), actives largely listed as inhibitors | actives 12% (n = 420,000) | AID 686979 | chicken DT40 Tdp1-/-;hTDP1 cells + 20 nM CPT, ATP luminescence, 48 h; further: nearly all actives have a fitted effect of over 55% in size
#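 Chicken DT40 Tdp1-/- cells complemented with human TDP1, 400 cells/well, exposed to compounds plus 20 nM camptothecin for at least 48 h at 37 C; viability read as ATP content by CellTiter-Glo luminescence.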
# KAT2A inh: GCN5L2 (KAT2A) acetyltransferase inhibition. GCN5L2 HAT assay, ThioGlo1 CoA-SH fluorescence. AID 504327. Q92830. actives 0.21% (n = 390,000). Potency, µM (highest dose often 58.9 µM), most hits filed as inhibitors
#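 Fluorescence readout, Ex340nm/Em540nm: ThioGlo1 (50uM final) reacts with free CoA thiol released as 20nM GCN5L2 acetylates H3(1-25) peptide (75uM) using acetyl-CoA (70uM). Compound and enzyme sat 15 min beforehand; 20 min room-temperature reaction.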
# TDP1 block: TDP1 (human) enzyme inhibition; Potency, µM (highest dose often 130 µM), hits mostly inhibitors; actives 0.28% (n = 350,000); AID 485290; recombinant TDP1, AlphaScreen DNA substrate cleavage; Q9NUW8; further: nearly all actives have a fitted effect of over 40% in size
#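 Compounds were preincubated with Tdp1 (1 nM final) for 15 min at room temperature before substrate (15 nM final) started a 5 min reaction; beads (10 ug/ml final) were then added for 10 min before AlphaScreen detection.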
# VDR inhibitor: blocks the human vitamin D receptor. P11473. VDR-SRC2-3 peptide fluorescence polarization, 2 h. Potency, µM, hits mostly inhibitors. actives 0.93% (n = 400,000). AID 504847
#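 Measured by FP: displacement of SRC2-3 coactivator peptide from VDR by library compounds, following a two-hour ambient incubation.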
# PLK1 PBD inh: PLK1 (human) polo-box domain binding inhibition. Plk1 PBD binding of FITC phosphopeptide, fluorescence polarization. Potency, µM, actives largely listed as inhibitors. AID 720504. actives 2.8% (n = 360,000); further: series mostly up to about 57 µM; nearly all actives have a fitted effect of over 65% in size
# Target sequence (P53350 whole entry, looked up, the tested form may be a part): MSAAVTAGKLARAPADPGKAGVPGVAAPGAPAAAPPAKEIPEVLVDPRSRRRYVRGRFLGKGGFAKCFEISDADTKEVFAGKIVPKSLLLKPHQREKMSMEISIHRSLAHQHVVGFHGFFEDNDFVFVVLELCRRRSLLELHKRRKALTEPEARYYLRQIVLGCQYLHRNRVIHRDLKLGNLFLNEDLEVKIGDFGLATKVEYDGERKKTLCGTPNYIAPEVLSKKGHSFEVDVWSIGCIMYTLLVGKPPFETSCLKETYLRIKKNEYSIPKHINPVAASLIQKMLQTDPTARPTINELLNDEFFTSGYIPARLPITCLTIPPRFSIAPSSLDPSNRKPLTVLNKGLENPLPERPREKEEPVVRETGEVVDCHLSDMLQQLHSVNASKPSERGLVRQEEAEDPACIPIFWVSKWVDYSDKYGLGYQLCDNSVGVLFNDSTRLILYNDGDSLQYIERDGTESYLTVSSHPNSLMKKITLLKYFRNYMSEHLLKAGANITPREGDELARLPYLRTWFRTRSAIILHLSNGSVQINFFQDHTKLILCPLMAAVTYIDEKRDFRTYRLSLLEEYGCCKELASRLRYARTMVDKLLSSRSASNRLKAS
# A number is an active result; i = inactive; ? = inconclusive; nt = not tested or not shown; [ ] = remark or other dose. Compounds with a hit are over-represented: about 18% of the library has one in this group of screens. The call rests on the fitted dose curve; in most records, active means well fitted curve in the direction sought with a large enough effect; inconclusive means small, poorly fitted or top-dose-only effect, or another doubt; inactive means no such curve, though single readings can be large; an effect the other way counts as inactive or inconclusive.
SMILES,DT40 TDP1 no CPT,DT40 TDP1 CPT,KAT2A inh,TDP1 block,VDR inhibitor,PLK1 PBD inh
COc1ccc(CCCc2nnc(SCC(=O)Nc3ccc(Cl)cc3)o2)cc1,i,i,i,nt,?,nt
COc1ccc(NC(=O)CCN2CCN(C/C=C/c3ccccc3)CC2)cc1,?,i,i,nt,i,i
CC(OCc1ccccc1)C(NC(=O)OC(C)(C)C)C(=O)NC1COC2CC(n3ccc(=O)[nH]c3=O)OC12 (stereo unspecified),nt,nt,nt,i,i,nt
O=C(CSc1nnc(-c2cccs2)n1Cc1ccccc1)NCc1ccc2c(c1)OCO2,?,23µM,i,i,?,i
Nc1[nH]c(C(=O)c2ccccc2)c(-c2cccc3ccccc23)c1C(=O)NCc1ccccc1,23µM,?,nt,nt,nt,i
CCN1C[C@@H]2[C@@H]3C(=O)N(C)C(=O)[C@@H]3[C@](C)(C1=O)N2C(=O)c1ccc(C(F)(F)F)cc1,i,i,nt,nt,i,i
CCc1ccc(CNC(=O)c2cc3c(=O)n(Cc4cccs4)ccc3nc2C)cc1,23.1µM,18.4µM,i,i,i,nt
CN(C)NC(=S)NC1CC2CCC1C2 (stereo unspecified),i,i,i,i,i,i
Nc1c(Cl)cc(N=Nc2ccccc2)cc1Cl,13µM,?,nt,nt,i,i
CCCCC/C=C\C\C=C/C=C/C=C/[C@@H](SCC(N)C(=O)O)[C@@H](O)CCCC(=O)O (stereo partly specified),nt,nt,nt,i,i,nt
CC(=O)c1c(C)[nH]c(C(=O)OCC(=O)Nc2cc(S(=O)(=O)N3CCCC3)ccc2Cl)c1C,23µM,?,i,i,i,i
Cc1cc(/C=C(\C#N)C(=O)Nc2ccccc2)c(C)n1-c1ccc(C(=O)O)cc1,i,i,i,i,i,i
O=C(NCc1nc2ccccc2[nH]1)[C@H]1C[C@@H]1[C@H](NP(=O)(c1ccccc1)c1ccccc1)c1ccccc1,nt,nt,nt,i,nt,nt
Nc1c(Cl)ncnc1NCCc1ccc(O)cc1,5.8µM,13µM,i,nt,i,i
Cc1ccccc1NC(=O)CN1C(=O)COc2ccc(Cl)cc21,i,?,i,i,i,24µM
Cc1cc(C)c2cc(CN(CCN3CCCC3)C(=O)Nc3ccc(F)cc3)c(=O)[nH]c2c1,21µM,15µM,i,i,i,i
COc1ccccc1NC(=S)N1CCN(c2cccc(C)c2C)CC1,2.3µM,5.2µM,i,i,i,i
CCOc1ccccc1C(=O)Nc1ccc2nc(N(CC)CC)cc(C)c2c1,20.6µM,20.6µM,i,i,i,nt
COc1ccc(CCNC(=O)C(=O)NCC2CCCN2S(=O)(=O)c2ccccc2)cc1OC (stereo unspecified),13µM,?,i,nt,i,i
COc1ccc([N+](=O)[O-])cc1NC(=O)Nc1cccc(Cl)c1,9.2µM,12µM,i,i,i,i
CCCCCCCCN1C(=O)[C@H](CC(=O)NCC2CCCCC2)C[C@@]2(C(=O)OCC)CCCC=C12,18µM,21µM,nt,nt,nt,i
CC(=O)Nc1ccc(S(=O)(=O)Nc2ccc(C)c(C)c2)cc1,nt,nt,nt,i,nt,nt
CCn1cnc2c(Nc3cc(F)cc(F)c3)nc(C(=O)COc3c(F)c(F)cc(F)c3F)nc21,nt,nt,nt,i,nt,nt
CCOc1ccc(C(=O)Nc2ccc3nc(N(CC)CC)cc(C)c3c2)cc1,?,18.4µM,i,i,i,nt
COc1ccccc1OCc1nc(C#N)c(N2CCCC2)o1,i,i,i,i,i,i
SMILES,DT40 TDP1 no CPT,DT40 TDP1 CPT,KAT2A inh,TDP1 block,VDR inhibitor,PLK1 PBD inh
CC(=O)Nc1cc(-c2ccc(N3CCN(C)CC3)cc2)cn2c(-c3cccc(C(C)=O)c3)cnc12,?,?,nt,nt,nt,i
CCCCn1c(N)c(N(CCOC)C(=O)COC(=O)COc2cccc(C(C)=O)c2)c(=O)[nH]c1=O,i,i,i,i,i,i
Cc1cccc2cc(CNCC3CCCO3)c(Cl)nc12 (stereo unspecified),i,i,i,i,i,i
CC(=O)c1ccc(NS(=O)(=O)c2ccc(N)cc2)cc1,?,?,i,i,?,30µM
N#Cc1c(-n2ncnc2-c2ccccc2Cl)sc2c1CCCCC2,i,i,i,i[12.3 µM],i,nt
O=C(Cc1ccccc1)Nc1ccc(NC(=O)c2ccccc2)c(Cl)c1,?,i,i,nt,i,i
CCc1ccc(CN(C)C(=O)c2cc(COc3ccc(OC)cc3Cl)on2)nc1,29.1µM,?,i,i,i,i
CC(=O)N1CCc2cc(S(=O)(=O)CCC(=O)N3CCN(c4cccc(C)c4C)CC3)ccc21,15µM,16µM,i,i,i,nt
CCOC(=O)c1ccc(N2C(=O)c3n[nH]c(-c4ccco4)c3C2c2ccc(OC)cc2OC)cc1 (stereo unspecified),18µM,23µM,i,i,i,nt
CC(C)NC(=O)NNC(=O)c1cc(COc2cc(Cl)cc(Cl)c2)on1,i,i,i,nt,i,i
COC(=O)c1ccc(S(=O)(=O)N(C2CCCCC2)C2CCCCC2)n1C,23.1µM,?,i,i,i,i
CCCCOCCCNC(=O)C[C@@H]1C[C@@]2(C(=O)OCC)CCC=C2N(CCC2=CCCCC2)C1=O,?,?,nt,nt,nt,i
CCN(CCn1cccn1)C(=O)c1cc(COc2cc(C)ccc2C)on1,?,18.4µM,i,i,i,i
CCNC(=S)Nn1cnc2ccccc21,i,i,i,i,i,?
COc1cc(OC)cc(-c2c(-c3cccs3)c3cc(-c4ccn[nH]4)ccc3n2C)c1,16µM,?,i,i,i,i
CC(C)(C)C(=O)c1c(N)[nH]c(C(=O)c2ccccc2)c1-c1c(F)cccc1F,21µM,?,nt,nt,nt,i
CC(C)C1C(=O)N(Cc2cn(Cc3ccco3)nn2)CCS(=O)(=O)N1Cc1ccc(-c2ccccc2)cc1 (stereo unspecified),18.4µM,?,nt,nt,nt,i
COc1ccccc1CC(=O)NCc1ccc2c(c1)OCO2,i,i,i,i,i,i
COc1ccc(C2c3c(ncn(CCCc4ccccc4)c3=N)Oc3ccc4ccccc4c32)cc1OC (stereo unspecified),nt,nt,nt,i,nt,nt
CCSc1ncc(Cl)c(C(=O)N2CCN(c3ccc(OC)cc3)CC2)n1,?,?,i,i,i,nt
CC(=O)Nc1ccc(NC(=O)[C@@H](NC(=O)N2C[C@H]3C[C@@H](C2)c2cccc(=O)n2C3)C(C)C)cc1,i,i,i,nt,i,i
CC(Nc1cc(N2CCN(C(=O)C(C)(C)C)CC2)ccc1[N+](=O)[O-])c1ccccc1 (stereo unspecified),23µM,?,i,i,i,i
O=C(Cc1ccccc1F)Nc1ccc(S(=O)(=O)N2CCCC2)cc1,i,?,i,i,i,i
COc1ccc2c(COC(=O)c3n[nH]c4ccccc34)cc(=O)oc2c1,21µM,?,i,i,i,i
CCOc1ccc2oc(=O)cc(CN3CCN(c4ccccc4OC)CC3)c2c1,?,?,i,i,i,nt
CCN(Cc1ccccc1)C(=O)c1cc(-c2ccc(OC)c(OC)c2)nc2ccccc12,?,?,i,i,i,i
